# The full data set covers some 7,900 targets. This sample favours those with a hit. About 0.6% of all pairs of compound and target were hits. Unmarked numbers belong to inactive results.
# Legend:
# Experiment in all cases: log2 fold change, soluble protein after heating vs DMSO (PISA); higher = thermal stabilisation; K562 cells, 10 uM, 30 min; active = over 0.2 and 3.5 SD of the protein, either way, in both replicates (recomputed)
# [1] = compound: CC1=C(C=C(C=C1)NC(=O)C2=CC(=CC=C2)C(C)(C)C#N)NC3=CC4=C(C=C3)N=CN(C4=O)C
# Method in brief: (§1)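 Values are thermal stability changes relative to control samples and are taken from duplicates. They are stated as log2 fold changes. Before quantification by TMTpro 16plex LC-MS/MS with equalised channel sums, K562 cells at 2×10^6 cells/mL were treated with 10 μM compound for 30 min, heated in aliquots for 3 min across 48°C-58°C, pooled, extracted in PBS with 0.5% NP-40 at 4°C, and centrifuged at 21,000xg for 90 min to give the soluble supernatant.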
# [2] = compound: CC1=C(C=C(C=C1)NC(=O)C2=CC(=CC=C2)N(C)C)NC(=O)C3=CC=C(C=C3)O
# Method in brief: as §1
# [3] = compound: CC1=CC=C(C=C1)SC2=C3C=C(SC3=CN=C2)C(=O)N
# Method in brief: as §1
# [4] = compound: CC1=NC(=CC=C1)C2=C(N=C(N2)C(C)(C)C)C3=CC4=NC=CN=C4C=C3
# Method in brief: as §1
# [5] = compound: CCCCN(Cc1ccc(C(=O)NO)cc1)C(=O)Nc1ccccc1 [Nexturastat A]
# Method in brief: as §1
# [6] = compound: CCCS(=O)(=O)Nc1ccc(F)c(C(=O)c2c[nH]c3ncc(-c4ccc(Cl)cc4)cc23)c1F [vemurafenib]
# Method in brief: as §1
# [7] = compound: CCCS(=O)(=O)Nc1ccc(F)c(C(=O)c2c[nH]c3ncc(Cl)cc23)c1F
# Method in brief: as §1
# [8] = compound: CCCc1cc(C)[nH]c(=O)c1CNC(=O)c1cc(-c2ccnc(N3CCN(C)CC3)c2)cc2c1cnn2C(C)C
# Method in brief: as §1
# [9] = compound: CCN(CC)Cc1ccc2cc(COC(=O)Nc3ccc(C(=O)NO)cc3)ccc2c1 [givinostat]
# Method in brief: as §1
# [10] = compound: CCN(CCCOc1ccc2c(Nc3cc(CC(=O)Nc4cccc(F)c4)[nH]n3)ncnc2c1)CCOP(=O)(O)O [barasertib]
# Method in brief: as §1
# [11] = compound: CC[C@@H]1C(=O)N(C)c2cnc(Nc3ccc(C(=O)NC4CCN(C)CC4)cc3OC)nc2N1C1CCCC1
# Method in brief: as §1
# [12] = compound: CC[C@@H]1C(=O)N(C)c2cnc(Nc3ccc(C(=O)N[C@H]4CC[C@H](N5CCN(CC6CC6)CC5)CC4)cc3OC)nc2N1C(C)C [volasertib]
# Method in brief: as §1
# [13] = compound: CC[C@H](C)N1C=C(C2=C(C=C(C=C21)C3=CN=C(C=C3)N4CCNCC4)C(=O)NCC5=C(C=C(NC5=O)C)C)C
# Method in brief: as §1
# [14] = compound: CC[C@H](C)[C@@H](C(=O)N[C@@H]([C@@H](C)O)C(=O)N[C@@H](CC(C)C)C(=O)[C@]1(CO1)C)NC(=O)[C@H]([C@@H](C)CC)N(C)C(=O)C [epoxomicin]
# Method in brief: as §1
# [15] = compound: CCn1c(C(=O)N(C2CC2)C2CC2)cc2c3c(ncn3C)c(Nc3cc(C)n(C)n3)nc21
# Method in brief: as §1
# [16] = compound: CCn1cc(-c2ccnc3[nH]c(-c4cccc(CN(C)C)c4)cc23)c(-c2ccc(NC(=O)N(C)C)cc2)n1
# Method in brief: as §1
# [17] = compound: CN(C)CC(=O)Nc1ccc2[nH]c(=O)c3ccccc3c2c1
# Method in brief: as §1
# [18] = compound: CN(CCOC1=CC=C(C=C1)C[C@H]2C(=O)NC(=O)S2)C3=CC=CC=N3 (racemic) [rosiglitazone]
# Method in brief: as §1
# [19] = compound: CN1C2=C(C3=C1C(=O)N(N=C3)CC4=CC(=CC=C4)N)SC(=C2)S(=O)C
# Method in brief: as §1
# [20] = compound: CN1CCC(CNc2ccc3ncc(-c4cccc(OC(F)(F)F)c4)n3n2)CC1
# Method in brief: as §1
# Sequence of UniProt P52597 (P52597 whole entry, looked up): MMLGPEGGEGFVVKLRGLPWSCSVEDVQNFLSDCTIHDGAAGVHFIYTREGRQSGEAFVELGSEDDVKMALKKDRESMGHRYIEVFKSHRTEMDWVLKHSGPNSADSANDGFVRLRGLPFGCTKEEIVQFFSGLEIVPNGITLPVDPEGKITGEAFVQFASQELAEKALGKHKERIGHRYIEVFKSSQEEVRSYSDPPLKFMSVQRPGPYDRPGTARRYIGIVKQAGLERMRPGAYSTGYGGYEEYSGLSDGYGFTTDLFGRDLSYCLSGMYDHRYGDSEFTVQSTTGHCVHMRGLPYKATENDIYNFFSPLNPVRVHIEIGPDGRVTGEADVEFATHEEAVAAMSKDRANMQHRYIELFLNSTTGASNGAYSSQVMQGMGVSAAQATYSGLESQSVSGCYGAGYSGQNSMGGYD
# Sequence of UniProt Q53GQ0 (Q53GQ0 whole entry, looked up): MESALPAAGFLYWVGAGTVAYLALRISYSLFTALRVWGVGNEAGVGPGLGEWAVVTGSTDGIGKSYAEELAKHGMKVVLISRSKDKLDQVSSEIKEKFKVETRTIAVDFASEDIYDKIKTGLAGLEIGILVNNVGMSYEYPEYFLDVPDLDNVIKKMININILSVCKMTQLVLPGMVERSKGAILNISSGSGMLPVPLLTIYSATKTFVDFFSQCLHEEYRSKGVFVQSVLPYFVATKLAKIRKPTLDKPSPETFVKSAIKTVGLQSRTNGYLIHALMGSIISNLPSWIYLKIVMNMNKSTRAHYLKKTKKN
# Sequence of UniProt Q96JB3 (Q96JB3 whole entry, looked up): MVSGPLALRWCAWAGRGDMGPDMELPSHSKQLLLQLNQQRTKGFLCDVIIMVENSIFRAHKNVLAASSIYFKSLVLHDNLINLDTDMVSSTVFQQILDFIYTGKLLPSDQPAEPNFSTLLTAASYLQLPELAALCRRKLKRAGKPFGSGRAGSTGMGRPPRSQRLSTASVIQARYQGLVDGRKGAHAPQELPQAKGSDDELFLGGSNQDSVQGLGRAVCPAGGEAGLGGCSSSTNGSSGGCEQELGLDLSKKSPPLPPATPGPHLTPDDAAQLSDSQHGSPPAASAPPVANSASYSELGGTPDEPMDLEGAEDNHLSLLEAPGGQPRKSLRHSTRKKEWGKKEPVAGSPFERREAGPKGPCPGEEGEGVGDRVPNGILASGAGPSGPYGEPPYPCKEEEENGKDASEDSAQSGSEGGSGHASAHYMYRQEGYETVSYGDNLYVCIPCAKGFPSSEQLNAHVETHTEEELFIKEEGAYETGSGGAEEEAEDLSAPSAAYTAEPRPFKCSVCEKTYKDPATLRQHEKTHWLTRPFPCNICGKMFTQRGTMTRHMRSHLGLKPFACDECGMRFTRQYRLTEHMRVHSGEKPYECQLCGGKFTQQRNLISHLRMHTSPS
# Sequence of UniProt Q8N9F7 (Q8N9F7 whole entry, looked up): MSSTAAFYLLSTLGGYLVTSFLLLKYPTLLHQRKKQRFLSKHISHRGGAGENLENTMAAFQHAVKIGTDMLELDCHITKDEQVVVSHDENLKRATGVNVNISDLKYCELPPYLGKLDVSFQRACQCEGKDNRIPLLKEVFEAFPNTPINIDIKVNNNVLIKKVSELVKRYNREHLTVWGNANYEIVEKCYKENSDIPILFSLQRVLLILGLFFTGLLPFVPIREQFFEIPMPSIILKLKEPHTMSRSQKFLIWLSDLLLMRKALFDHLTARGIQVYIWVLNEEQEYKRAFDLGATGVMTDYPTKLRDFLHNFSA
# Sequence of UniProt O00291 (O00291 whole entry, looked up): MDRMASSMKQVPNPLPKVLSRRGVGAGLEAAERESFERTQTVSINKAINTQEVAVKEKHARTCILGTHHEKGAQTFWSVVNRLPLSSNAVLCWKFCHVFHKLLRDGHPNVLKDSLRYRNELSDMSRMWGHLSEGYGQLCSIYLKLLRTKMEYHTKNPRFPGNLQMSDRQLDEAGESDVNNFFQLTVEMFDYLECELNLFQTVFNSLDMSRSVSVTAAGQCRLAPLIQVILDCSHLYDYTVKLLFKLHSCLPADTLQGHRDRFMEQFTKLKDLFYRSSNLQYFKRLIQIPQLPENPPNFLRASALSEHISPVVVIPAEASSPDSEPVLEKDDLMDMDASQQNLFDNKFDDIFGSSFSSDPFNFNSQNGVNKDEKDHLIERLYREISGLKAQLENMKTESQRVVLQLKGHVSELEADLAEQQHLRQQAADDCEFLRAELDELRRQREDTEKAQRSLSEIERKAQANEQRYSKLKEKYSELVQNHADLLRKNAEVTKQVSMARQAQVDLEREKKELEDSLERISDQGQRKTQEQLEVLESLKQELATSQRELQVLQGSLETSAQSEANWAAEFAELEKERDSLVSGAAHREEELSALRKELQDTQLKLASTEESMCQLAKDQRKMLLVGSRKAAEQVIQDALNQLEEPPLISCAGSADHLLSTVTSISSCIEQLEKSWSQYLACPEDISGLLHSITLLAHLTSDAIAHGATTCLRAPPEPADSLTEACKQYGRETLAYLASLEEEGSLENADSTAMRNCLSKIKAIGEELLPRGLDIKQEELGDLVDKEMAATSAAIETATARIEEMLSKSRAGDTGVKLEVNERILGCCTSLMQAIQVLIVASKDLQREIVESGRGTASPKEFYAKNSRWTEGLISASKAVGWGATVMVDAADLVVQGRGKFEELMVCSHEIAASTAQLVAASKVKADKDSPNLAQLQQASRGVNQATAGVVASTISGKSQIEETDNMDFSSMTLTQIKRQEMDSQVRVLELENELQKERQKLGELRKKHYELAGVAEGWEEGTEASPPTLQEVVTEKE
# Sequence of UniProt Q12894 (Q12894 whole entry, looked up): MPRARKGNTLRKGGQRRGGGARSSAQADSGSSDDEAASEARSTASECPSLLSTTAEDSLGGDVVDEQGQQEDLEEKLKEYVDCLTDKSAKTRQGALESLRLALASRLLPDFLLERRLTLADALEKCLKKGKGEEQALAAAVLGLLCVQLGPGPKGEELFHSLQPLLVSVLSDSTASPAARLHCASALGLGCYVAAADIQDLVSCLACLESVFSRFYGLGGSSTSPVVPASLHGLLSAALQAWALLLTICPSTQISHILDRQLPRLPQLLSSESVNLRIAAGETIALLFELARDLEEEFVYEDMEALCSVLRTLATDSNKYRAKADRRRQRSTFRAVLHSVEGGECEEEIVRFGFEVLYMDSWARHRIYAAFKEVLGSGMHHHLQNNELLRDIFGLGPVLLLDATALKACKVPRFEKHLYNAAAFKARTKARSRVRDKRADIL
# Sequence of UniProt P23434 (P23434 whole entry, looked up): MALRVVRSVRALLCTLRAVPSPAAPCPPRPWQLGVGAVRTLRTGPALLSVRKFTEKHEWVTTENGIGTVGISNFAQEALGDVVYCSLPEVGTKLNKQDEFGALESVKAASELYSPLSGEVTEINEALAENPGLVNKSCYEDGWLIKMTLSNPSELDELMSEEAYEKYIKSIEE
# Sequence of UniProt P36915 (P36915 whole entry, looked up): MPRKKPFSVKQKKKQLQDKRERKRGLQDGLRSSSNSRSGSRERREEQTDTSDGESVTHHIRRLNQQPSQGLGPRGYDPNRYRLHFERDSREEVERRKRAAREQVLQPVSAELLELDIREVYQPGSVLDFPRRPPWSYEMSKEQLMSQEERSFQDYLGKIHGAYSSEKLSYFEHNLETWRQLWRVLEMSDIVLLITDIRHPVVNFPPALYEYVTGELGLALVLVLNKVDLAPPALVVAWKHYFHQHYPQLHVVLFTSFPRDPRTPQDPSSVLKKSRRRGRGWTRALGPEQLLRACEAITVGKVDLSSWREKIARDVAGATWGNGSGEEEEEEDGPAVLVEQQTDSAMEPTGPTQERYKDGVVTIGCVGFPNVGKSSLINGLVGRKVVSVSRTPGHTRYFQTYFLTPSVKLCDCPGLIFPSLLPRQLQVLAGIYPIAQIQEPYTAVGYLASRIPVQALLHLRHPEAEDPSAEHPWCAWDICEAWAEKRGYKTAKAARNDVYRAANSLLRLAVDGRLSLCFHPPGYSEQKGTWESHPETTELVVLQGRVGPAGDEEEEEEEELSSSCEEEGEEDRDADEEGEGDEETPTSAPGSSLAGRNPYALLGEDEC
# Sequence of UniProt P0C0S5 (P0C0S5 whole entry, looked up): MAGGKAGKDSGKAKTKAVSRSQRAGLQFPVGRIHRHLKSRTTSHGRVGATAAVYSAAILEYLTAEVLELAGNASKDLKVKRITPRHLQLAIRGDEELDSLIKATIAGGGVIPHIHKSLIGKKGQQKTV
# Sequence of UniProt P31150 (P31150 whole entry, looked up): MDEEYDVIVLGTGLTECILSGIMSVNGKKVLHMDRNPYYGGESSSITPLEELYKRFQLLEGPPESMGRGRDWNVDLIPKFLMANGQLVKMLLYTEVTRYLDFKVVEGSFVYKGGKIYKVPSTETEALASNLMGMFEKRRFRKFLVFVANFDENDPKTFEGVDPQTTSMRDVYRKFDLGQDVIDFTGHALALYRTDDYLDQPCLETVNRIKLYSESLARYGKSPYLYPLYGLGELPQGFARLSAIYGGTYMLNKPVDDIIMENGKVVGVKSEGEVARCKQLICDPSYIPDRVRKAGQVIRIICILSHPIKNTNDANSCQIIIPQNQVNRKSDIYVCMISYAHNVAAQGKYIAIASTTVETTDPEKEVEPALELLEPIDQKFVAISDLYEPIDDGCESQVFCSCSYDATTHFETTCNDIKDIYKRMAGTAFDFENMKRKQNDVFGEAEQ
# Sequence of UniProt Q8WXD5 (Q8WXD5 whole entry, looked up): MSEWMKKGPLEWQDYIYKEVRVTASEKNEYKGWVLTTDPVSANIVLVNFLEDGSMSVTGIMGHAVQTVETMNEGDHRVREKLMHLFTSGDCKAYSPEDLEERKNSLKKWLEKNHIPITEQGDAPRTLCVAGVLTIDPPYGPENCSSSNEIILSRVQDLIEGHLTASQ
Target,log2 fold change [1],log2 fold change [2],log2 fold change [3],log2 fold change [4],log2 fold change [5],log2 fold change [6],log2 fold change [7],log2 fold change [8],log2 fold change [9],log2 fold change [10],log2 fold change [11],log2 fold change [12],log2 fold change [13],log2 fold change [14],log2 fold change [15],log2 fold change [16],log2 fold change [17],log2 fold change [18],log2 fold change [19],log2 fold change [20]
HIC2 (UniProt Q96JB3),0.039,0.028,-0.005,-0.093,0.131,0.009,0.123,-0.005,-0.035,-0.033,0.028,-0.19,0.032,-0.134,0.126,0.128,-0.035,-0.185,0.164,-0.006
GEMIN6 (UniProt Q8WXD5),-0.049,-0.05,0.014,0.015,0.134,0.073,-0.001,0.008,-0.088,-0.053,0.109,0.148,-0.052,0.093,-0.017,-0.019,-0.039,0.071,-0.087,-0.048
GDI1 (UniProt P31150),0.007,0.012,-0.003,0.009,-0.051,0.015,-0.008,-0.027,-0.032,0.012,0.018,0.113,0.025,0.022,-0.031,-0.068,-0.015,0.027,-0.082,0.008
HSD17B12 (UniProt Q53GQ0),0.094,0.032,0,0.022,-0.111,-0.006,-0.01,-0.141,-0.018,-0.04,-0.046,-0.183,0,-0.013,-0.036,-0.104,0.01,-0.016,-0.039,0.037
GNL1 (UniProt P36915),0.019,-0.014,0.032,0.036,-0.031,-0.01,0.081,0.002,-0.033,0.017,-0.095,-0.229 (active),0.027,0.008,-0.006,-0.1,0.024,0.01,-0.083,-0.053
H2AZ1 (UniProt P0C0S5),-0.051,0,-0.174,-0.01,0.75 (active),-0.209,0.233,0.074,0.454,-0.083,0,0.065,-0.084,-0.311,0.054,0.103,-0.071,-0.052,0.435,0.026
GCSH (UniProt P23434),-0.024,0.047,0.279,0.006,-0.06,0.079,-0.021,-0.139,0,-0.095,0.055,0.065,-0.078,0.005,0.05,0.023,0.028,0.053,0.012,-0.338 (active)
HIP1 (UniProt O00291),-0.086,-0.004,-0.028,0.002,0.286 (active),-0.003,0.056,0.233,0.043,0.01,0.027,-0.23,-0.095,0.085,0.005,0.031,-0.045,-0.007,-0.063,-0.148
FLNA (UniProt P21333),-0.03,-0.049,0.015,0.006,0.092,0.021,0.075,0.044,0.092,0.019,-0.121,-0.375 (active),0.078,0.063,-0.074,-0.004,0.029,0.019,0.052,-0.12
HNRNPK isoform 2 (UniProt P61978),0.034,0.004,-0.003,0.075,0.022,0.048,0.048,-0.031,0.063,0.024,-0.143,-0.271 (active),0.062,0.003,-0.027,-0.027,0,0.022,-0.01,-0.216 (active)
HEATR5B (UniProt Q9P2D3),0.013,0.005,0.03,0.022,0.219 (active),0.019,-0.014,-0.024,0.07,0,-0.053,-0.19,0.083,-0.058,-0.041,0.018,-0.009,0.003,-0.017,-0.015
IFRD2 isoform 2 (UniProt Q12894),0.093,0.035,-0.129,-0.13,0.055,-0.043,0.062,-0.225,-0.2,-0.142,0.084,0.045,-0.261,-0.02,0,0.029,-0.319,0.225,-0.023,0.196
HNRNPF (UniProt P52597),0.076,-0.005,-0.032,-0.017,0.036,0.106,0.101,0.027,0.051,0.047,-0.049,-0.587 (active),0.128,0.009,-0.066,-0.027,0.051,0.037,0.052,-0.153
GYG1 (UniProt P46976),0.209,0.035,-0.041,-0.029,0.146,0.014,0.046,0.101,0.027,-0.037,0.107,0.338,0,-0.104,0.011,-0.045,0.019,-0.045,0.016,-0.011
GDPD1 (UniProt Q8N9F7),0.003,-0.135,0.022,-0.07,-0.026,0.022,-0.081,0.099,-0.046,0.001,0.069,0.049,-0.019,0.017,-0.015,-0.188,0.004,0.083,-0.132,0.092
IFT74 (UniProt Q96LB3),-0.086,-0.044,-0.01,-0.084,0.746 (active),-0.059,0.005,-0.007,0.26,-0.037,0.125,0.01,-0.319,-0.061,-0.057,0,-0.051,0.031,0.025,-0.05
